# Most compounds without a hit are left out; they make up all but 5% or so of the library.
# VACV mCherry inh: inhibitors of vaccinia virus infection (mCherry reporter signal); Vaccinia virus mCherry reporter infection, fluorescence; Potency, µM (top dose mostly 36.5 µM), inactives show at the top dose activity change, negative = inhibition, most hits filed as inhibitors; hit rate 0.63% among 310,000; calls by dose curve; tested in A549 cells; also: potency is read from the fitted curve at half-maximal effect; nearly all actives have a fitted effect of over 35% in size
# HCMV antiviral: blocks human cytomegalovirus replication; HFF cells, HCMV-luciferase reporter, 72 h; stronger effect = lower value; activity change, negative = inhibition, % at 57.5 µM; hit rate 4.5% among 410,000; in the data active = activity change below about -60%; inconclusive = no clear call, values can overlap the other calls; inactive = above about -39%
#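 Luciferase read-out from HCMV-luciferase-infected HFFs (MOI 1 PFU/cell) 72 h post infection at 37C; compounds added after 16 h cell attachment; activity normalized between buffer-only basal and Salinomycin (10uM) inhibitor controls.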
# LmPK inhibitor: inhibitors of Leishmania mexicana pyruvate kinase | purified LmPK, Kinase-Glo ATP luminescence, 1 h | Potency, µM (highest dose often 57.5 µM), without a hit: top-dose activity change, negative = inhibition, usual class: inhibitors | hit rate 0.37% among 290,000; also: potency is read from the fitted curve at half-maximal effect
# Target sequence (Q27686 whole entry, looked up): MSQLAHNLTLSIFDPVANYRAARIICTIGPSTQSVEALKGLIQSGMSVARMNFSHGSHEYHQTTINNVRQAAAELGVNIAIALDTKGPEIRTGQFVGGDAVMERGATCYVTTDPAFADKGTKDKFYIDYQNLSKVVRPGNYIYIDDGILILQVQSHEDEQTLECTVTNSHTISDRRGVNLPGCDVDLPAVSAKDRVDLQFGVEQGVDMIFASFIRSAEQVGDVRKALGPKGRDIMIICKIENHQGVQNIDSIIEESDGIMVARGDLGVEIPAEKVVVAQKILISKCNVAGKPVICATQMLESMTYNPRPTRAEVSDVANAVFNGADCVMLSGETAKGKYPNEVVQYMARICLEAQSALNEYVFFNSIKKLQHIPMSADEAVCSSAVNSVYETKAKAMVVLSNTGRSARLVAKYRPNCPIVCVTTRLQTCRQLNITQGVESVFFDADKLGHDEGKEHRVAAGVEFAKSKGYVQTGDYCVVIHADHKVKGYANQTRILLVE
#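 In 50 mM imidazole pH 7.2 with 7 mM MgCl2, LmPK (0.1 nM) turned over PEP (0.5 mM) and ADP (0.1 mM) for 1 h at room temperature. Luciferase read-out of ATP.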
# VACV Venus inh: vaccinia inhibition (Venus reporter). AID 720580. Vaccinia virus Venus reporter expression, fluorescence. hit rate 0.46% among 330,000. Potency, µM (highest dose often 36.5 µM), without a hit: top-dose activity change, negative = inhibition, hits mostly inhibitors; calls by dose curve; tested in A549 cells; also: potency is read from the fitted curve at half-maximal effect; nearly all actives have a fitted effect of over 30% in size
# Tb PYK inh: T. brucei pyruvate kinase inhibition. Q57TT1. TbPYK enzyme, Kinase-Glo Plus ATP luminescence, 45 min. Potency, µM (titrated, usually from 76.8 µM), without a hit: top-dose activity, negative = inhibition, actives largely listed as inhibitors. hit rate 0.12% among 410,000; also: potency is read from the fitted curve at half-maximal effect; nearly all actives have a fitted effect of over 50% in size
#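 Luminescence from Kinase-Glo Plus, added after a 45-minute room-temperature reaction, served as the end-point read-out. The enzyme and substrate were preincubated with compound before ADP (130 uM final) initiated turnover. Concentration-effect curves came from normalized qHTS data.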
# Active calls of the source: *; i = inactive; ? = inconclusive; nt = not tested or not shown; + = active, no number; [ ] = dose if it differs, or a comment. Unless noted, calls follow the shape of the dose curve; as a rule, active = well fitted curve in the direction sought with a large enough effect; inconclusive = small, poorly fitted or top-dose-only effect, or another doubt; inactive = no such curve, though single readings can be large; an effect the other way counts as inactive or inconclusive. % is scaled to controls: 0 for no effect and ±100 for the full control effect.
SMILES,VACV mCherry inh,HCMV antiviral,LmPK inhibitor,VACV Venus inh,Tb PYK inh
COc1ccc(-c2nc3ccccc3n2Cc2ccc(Cl)cc2)cc1,-15%,4,nt,-4%,3%
C[C@@]12CCC3c4ccc(O)cc4CCC3C1CCC2O (stereo partly specified),-10%,nt,nt,-10%,nt
O=C(CN1CCN(S(=O)(=O)c2ccc(Cl)cc2)CC1)NC1CCCC1,nt,-25,-10%,nt,3%
O=C(O)c1cc(NCc2cc(O)ccc2O)ccc1O,-15%,nt,nt,-1%,nt
CC(C)(C)c1ccc(-n2ncc3c2CCCC3NC(=O)C2=NNC(=O)CC2)cc1 (stereo unspecified),nt,-81*,6%,nt,1%
COC(=O)c1cc(OC)c(OC)cc1NC(=O)c1cccc(C)c1,i,?,-2%,0%,3%
COc1ccc(-c2cc(C(F)(F)F)n3nc(C(=O)OC(C)C)cc3n2)cc1,-16%,8,nt,-13%,-8%
Cc1[nH]c2ccccc2c1/C=N/Nc1nc(Nc2ccccc2)nc(N2CCOCC2)n1,nt,-99*,-1%,nt,0%
CCOC(=O)N1CCN(c2cc(NCCC(=O)O)c3c4c(onc24)-c2ccccc2C3=O)CC1,44%,nt,16µM*,429%,-15%
Cc1ccc(C)c(S(=O)(=O)N2CCCOC2CNC(=O)C(=O)NCCN2CCOCC2)c1 (stereo unspecified),-1%,-4,-4%,-17%,9%
CC(C)CCNC(=O)COc1ccc(N(C)S(=O)(=O)c2ccc(F)cc2)cc1,i,-87*,2%,-11%,-2%
CC1(C)N=C(N)N=C(N)N1c1ccc(CCCCc2ccccc2)cc1,3.2µM*,-101*,nt,?,0%
COc1ccc(Cl)cc1C(=O)NCCN(C)C,nt,20,1%,nt,0%
CCOC(=O)c1cc(-c2ccc(C)cc2)n(CCC(=O)Nc2cc(Cl)ccc2C)c1C,-13%,7,nt,-13%,4%
CCc1sc(C(C2C(=O)CC(C)(C)CC2=O)C2C(=O)CC(C)(C)CC2=O)cc1[N+](=O)[O-],i,107,-1%,2%,25µM*
Cc1ccc(-n2ncc3c2CCCC3NC(=O)c2ocnc2C)cc1C (stereo unspecified),-8%,-89*,-1%,-29%,-7%
Cc1cc(NC(=O)CCl)on1,-21%,-68*,0%,0%,2%
O=C(C1CCC(CNS(=O)(=O)c2cccc3cccnc23)CC1)N1CCc2ccccc21 (stereo unspecified),-26%,-61*,-2%,-21%,-5%
c1ccc(COc2ncnc3c2ncn3CCCNCC(c2ccccc2)c2ccccc2)cc1,?,-29,nt,14µM*,2%
COC(=O)c1c(NC(=O)C2CCCCC2)sc2c1CCN(C(C)C)C2,-24%,-24,-1%,-19%,-11%
O=C(NC1CCCCCC1)c1ccc([N+](=O)[O-])s1,?,?,nt,-4%,4%
CCOc1ccccc1CNC(=O)C1CCN(c2nn3cc(-c4ccc(F)cc4)nc3s2)CC1,-4%,+,nt,-10%,-6%[15.4 µM]
O=c1[nH]c(CN2CCN(c3ccccc3)CC2)nc2scc(-c3ccccc3)c12,-5%,-17,4%,0%,-5%
Cc1[nH]nc2ccc(-c3cncc(OC[C@@H](N)Cc4c[nH]c5ccccc45)c3)cc12,?,nt,nt,0.89µM*,-5%
CC(Sc1nnc(CNC(=O)c2ccco2)n1C)C(=O)Nc1nccs1 (stereo unspecified),5%,16,5%,1%,-1%
SMILES,VACV mCherry inh,HCMV antiviral,LmPK inhibitor,VACV Venus inh,Tb PYK inh
CCOc1ccccc1C(=O)Nc1c(C(=O)Nc2ccc(F)cc2)oc2ccccc12,-18%,-62*,nt,-9%,-2%
Oc1ccc(-c2n[nH]c(C(F)(F)F)c2-c2ccccc2)c(O)c1,?,-82*,8%,?,6%
O=C(N[C@@H](Cc1ccccc1)C(=O)CCl)OCc1ccccc1,10µM*,-90*,nt,10µM*,5%
COc1ccc(OC)c(C(C(=O)NC2CCCCC2)N(C(=O)c2snc(C(N)=O)c2N)c2ccccc2OC)c1 (stereo unspecified),-8%,-61*,-3%,0%,4%
COc1ccc(-c2cc3ccccc3n2CC(O)CNCCO)cc1 (stereo unspecified),nt,-7,-4%,-28%,10%
Cc1ccc(C)n1C1C(=O)N(C)c2ccccc21 (stereo unspecified),nt,0,nt,nt,nt
O=C(N/N=C/c1cc(Cl)ccc1O)c1ccc(Br)cc1,3.2µM*,-102*,-3%,?,4%
Cc1ccc(S(=O)(=O)N2CCCc3cc(NS(=O)(=O)c4ccc(F)cc4)ccc32)cc1,-11%,?,nt,-9%,2%

# Source: PubChem (National Center for Advancing Translational Sciences (NCATS))
